LASV entry inh = inhibitors of Lassa virus binding or cell entry; Potency, µM (highest dose often 37.9 µM), without a hit: at the highest dose activity change, negative = inhibition, actives largely listed as inhibitors; Lassa virus pseudotype entry inhibition, cell reporter; AID 540256; 1.2% of 300,000 active; calls by dose curve; tested in HEK293 cells; also: nearly all actives have a fitted effect of over 50% in size
VACV mCherry inh = inhibitors of vaccinia virus infection (mCherry reporter signal) | Potency, µM (top dose mostly 36.5 µM), without a hit: at the top dose activity change, negative = inhibition, usual class: inhibitors | Vaccinia virus mCherry reporter infection, fluorescence | 0.63% of 310,000 active | AID 720579; calls by dose curve; tested in A549 cells; also: nearly all actives have a fitted effect of over 35% in size
Marburg entry inh = Marburg virus entry inhibition. Potency, µM (doses to about 37.8 µM), for the others: top-dose activity change, negative = inhibition, usual class: inhibitors. Marburg virus pseudotyped entry inhibition, cell reporter. 1.8% of 300,000 active; calls by dose curve; tested in HEK293 cells
FMDV inh = foot and mouth disease virus antiviral activity. FMDV antiviral cell-based qHTS. Potency, µM (doses to about 57.9 µM), inactives show top-dose activity change, negative = inhibition, usual class: inhibitors. 1.2% of 410,000 active. AID 1159524; calls by dose curve; tested in HEK293T cells; also: read-out not given here; nearly all actives have a fitted effect of over 45% in size
Vaccinia Venus = vaccinia inhibition (Venus reporter) | Vaccinia virus Venus reporter expression, fluorescence | Potency, µM (highest dose often 36.5 µM), for the others: at the top dose activity change, negative = inhibition, actives largely listed as inhibitors | 0.46% of 330,000 active; calls by dose curve; tested in A549 cells; also: nearly all actives have a fitted effect of over 30% in size
Starred values were filed as active, the others as inactive; i = inactive; ? = inconclusive; . = no result given; + = active, no number; [ ] = dose if it differs, or a comment. In the library only some 3.2% were active in any assay of this set; here they are far more common. % is scaled to controls: 0 for no effect and ±100 for the full control effect; potency is read from the fitted curve at half-maximal effect.

SMILES	LASV entry inh	VACV mCherry inh	Marburg entry inh	FMDV inh	Vaccinia Venus
O=C(Nc1cc2ccccc2oc1=O)c1ccccc1	2.5µM*	3%	1.3µM*	-81%	0%
CCCOc1ccc(/C=N/Nc2cccc([N+](=O)[O-])c2)c(O)c1	?	?	?	6%	?
COc1ccc(CCNc2nc(-c3ccc(C)cc3)cc(C(F)F)n2)cc1OC	?	-21%	11%[46.1 µM]	-11%	-10%
CN(C)c1ccc(C=C2C(=O)NC(=S)NC2=O)cc1	?	-18%	?	28µM*	-9%
COC(=O)C1=C(C(=O)OC)[C@@H]2N(Cc3ccccc3)c3ccccc3[C@@]23C[C@@H](C(=O)OC)N(C(=O)NCCBr)C3=N1	.	.	8%[14.2 µM]	.	.
O=C(Nc1ccccc1C(=O)O)c1ccc(NC(=O)C2CC2)cc1	?	-11%	5µM*	?	1%
CSc1ccc(CN2CCC(CO)(Cc3ccc(Cl)cc3)CC2)cc1	13µM*	-6%	?	?	14%
Cc1nn(-c2ccccc2)c(C)c1CC(=O)NCC1Cc2cc(-c3cncnc3)ccc2O1 (configuration not stated)	.	-11%	.	-11%	2%
CCC(C)c1ccc(NC(=S)NC2CCN(Cc3ccccc3)CC2)cc1 (configuration not stated)	?	?	11µM*	?	10µM*
N=c1c2c(-c3ccccc3)c(-c3ccccc3)n(Cc3ccco3)c2ncn1CCCO	?	-7%	5.6µM*	?	-8%
COc1ccc(N(C(=O)c2snc(C(N)=O)c2N)C(C(=O)NC2CCCC2)c2ccco2)cc1 (configuration not stated)	-27%[46.1 µM]	-3%	?	-5%	-11%
CNc1ncncc1-c1ccccc1CN(C)C	.	.	.	-7%	.
CC(=O)c1c(C)[nH]c(C(=O)Nc2ccc(C)cn2)c1C	2.1µM*	i	2µM*	-85%	-16%
O=C(c1ccc2c(c1)OCCO2)N1CCN(c2nc(-c3cccs3)nc3ccccc23)CC1	.	-6%	.	.	-18%
CC/C(CC(c1ccccc1)c1c(O)c2ccccc2oc1=O)=N\NC(N)=S (configuration not stated)	5%	14µM*	?	29%	?
CC(C)c1c(C(=O)N(C)Cc2cccc3ncccc23)cnn1-c1nccc(-c2ccccc2F)n1	.	?	.	13µM*	?
CC12CCC(O)CC1CCC1C2CCC2(C)C(C3=CC(=O)OC3)C(O)CC12O (configuration not stated)	3.2µM*	1.3µM*	0.63µM*	?	1.8µM*
COc1ccc(CNC(=O)c2ccc3c(c2)N(Cc2c(F)cccc2Cl)C(=O)CS3)cc1	?	-18%	11µM*	-25%	-14%
N#Cc1ncc(-c2ccc3c(c2)OCCOCCOCCOCCO3)nc1C#N	?	i	?	40µM*	-15%
COC(=O)C1CCN(Cc2ccc3c(c2)CN(C(=O)c2cc4ccccc4n2C)CCO3)CC1	.	-12%	.	?	-5%
CCCC12CN3CC(C)(CN(C1)C3c1ccc(CC)cc1)C2=O (configuration not stated)	0%[46.1 µM]	-7%	16%[46.1 µM]	-2%	-2%
CCOC(=O)C1=C(C)N=c2s/c(=C\c3ccncc3)c(=O)n2C1c1ccc2c(c1)OCO2 (configuration not stated)	-14%	.	-14%	25µM*	-18%
O=C(COc1ccccc1)NNc1nc2c(F)cc(F)cc2s1	.	.	.	4%	.
NC(=O)c1c(NC(=O)c2ccc([N+](=O)[O-])o2)sc2c1CCCC2	?	?	-2%[46.1 µM]	27%	-23%
COc1ccc(CCCC2=NC3C=CC=CC3=N2)cc1 (configuration not stated)	.	.	14%[46.1 µM]	.	.
SMILES	LASV entry inh	VACV mCherry inh	Marburg entry inh	FMDV inh	Vaccinia Venus
O=C(Nc1cccc2c1CCCC2)c1ccc(Cl)c([N+](=O)[O-])c1	0%	3%	-7%	25µM*	4%
C=C(C(C)=O)C(O)c1ccco1 (configuration not stated)	?	.	0%[14.2 µM]	.	.
COc1ccc(Nc2ncnc3scc(-c4ccc(F)cc4)c23)cc1	-18%[46.1 µM]	-14%	.	?	-1%
Nc1nnc(CCCCc2cccs2)o1	-12%	i	9%	-1%	10µM*
CCN(CC)CCNC(=O)C1=C(OC)CC(N)=C(Cl)C1	.	.	14%	.	.
COC(=O)C1=C(C)N=C2S[C@@H](C)C(=O)N2[C@H]1c1cccs1	.	.	6%	.	.
NS(=O)(=O)c1cccc(NC(=O)c2cncc(Br)c2)c1	.	.	.	6%	.
CCOC(=O)N1CCN(C(=O)CCl)CC1	?	2.2µM*	?	?	3.2µM*
Cc1[nH]n(-c2ccccc2)c(=O)c1C=Nc1cccc2cccnc12	?	13µM*	8.9µM*	-23%	?
NS(=O)(=O)c1ccccc1	18%	i	-3%	-2%	2%

Source: PubChem
